Results on 18 compounds are retold here after PubChem BioAssay (NCATS).

Molecules are shown by their SMILES. Values without a mark were called inactive. Results filed as inconclusive are left out. Active and inactive are the calls of the source. Unless noted, the call rests on the fitted dose curve; in most records, active means well fitted curve in the direction sought with a large enough effect; inconclusive means small, poorly fitted or top-dose-only effect, or another doubt; inactive means no such curve, though single readings can be large; an effect the other way counts as inactive or inconclusive.

Test [1] can be described thus: Cell Viability - BJ (AID 421; calls by dose curve;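 further: potency means the concentration at half of the fitted maximal effect; cells exposed to compound for 40 hours at 37 °C before readout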). To be noted: BJ fibroblast viability, qHTS. In short, it runs like this: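 Luminescent ATP signal (CellTiter-Glo, 20 min at room temperature) served as the read-out of viable BJ cells after 40 hours of compound treatment. Responses were scaled between DMSO and 100 uM tamoxifen, and AC50 values were obtained by Hill modeling.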
(In qHTS, concentration-response curves come from the screen itself.)

A short description of test [2]: Cell Viability - Jurkat (AID 426;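 active means dose-dependent loss of cell ATP signal giving a full or clear fitted curve, ranked by lower potency value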; further: potency means the concentration at half of the fitted maximal effect). The settings on record: qHTS. In short, it runs like this: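 qHTS, 1536-well; Jurkat E6-1, 5000 cells/well, complete medium; cpd 40 hr, 37 °C; CellTiter-Glo 20 min RT; luminescence. AC50 by Hill fit.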
Test [3] is described as follows: Cell Viability - Hek293 (AID 427;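 active means compounds whose dose-response curve shows a full or clear partial loss of cell viability, called from curve shape rather than a numeric limit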;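 further: potency means the concentration at half of the fitted maximal effect; cells exposed to compound for 40 hours at 37 °C before reading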). To be noted: qHTS. In short, it runs like this: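 Luminescent ATP read-out (CellTiter-Glo, 20 min RT) after 40 hr compound exposure at 37 °C in complete medium. Signal normalized to DMSO (basal) and 100 uM tamoxifen (100% inhibition); concentration-response fitted with the standard Hill equation to give AC50.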
Test [4] in a line: Cell Viability - HepG2 (AID 433; calls by dose curve;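 further: potency means the concentration at half of the fitted maximal effect; potency for ATP loss meaning cytotoxicity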). The settings on record: qHTS. In short, it runs like this:
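HepG2 cells, 1500 per well, treated 40 hr at 37 °C in complete medium; viability from intracellular ATP by CellTiter-Glo luminescence. Normalized to DMSO and 100 uM tamoxifen; AC50 from Hill fit of qHTS concentration-response.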

Test [5] can be described thus: Cell Viability - MRC5 (AID 434; calls by dose curve;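 further: potency means the concentration at half of the fitted maximal effect; potency reflects cytotoxicity seen as loss of intracellular ATP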). To be noted: MRC5 lung fibroblast viability, qHTS. In short, it runs like this: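 MRC5 normal human lung fibroblasts, 1500 cells/well, exposed to compound for 40 hr at 37 C. Cellular ATP was read by CellTiter-Glo luminescence; data normalized to DMSO and 100 uM tamoxifen, with AC50 from Hill fits.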
Test [6] can be described thus: Cell Viability - SK-N-SH (AID 435; calls by dose curve;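 further: potency means the concentration at half of the fitted maximal effect; compound exposure lasted 40 h at 37 °C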). The settings on record: SK-N-SH neuroblastoma cell viability qHTS. In short, it runs like this: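 SK-N-SH neuroblastoma cells (1500/well) treated 40 h at 37 °C in complete medium; viability read as cellular ATP by CellTiter-Glo luminescence. Normalized to DMSO and 100 uM tamoxifen; AC50 from Hill fits of qHTS concentration-response.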

Test [7] is described as follows: Cell Viability - NIH 3T3 (AID 541).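 Further: plate controls were DMSO alone for no effect and tamoxifen positive control for full effect; nearly all actives have a fitted effect of over 25% in size.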 To be noted: NIH 3T3 cell viability, qHTS; activity change, negative = cytotoxicity: at 92.2 µM (top of the series). In short, it runs like this:
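Luminescent ATP signal (CellTiter-Glo) served as the viability read-out after NIH 3T3 cells were exposed to compounds over a concentration range for 40 hr at 37 °C. Hill-equation modelling of concentration-response data gave AC50.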

A short description of test [8]: Cell Viability - HUV-EC-C (AID 542). Further: nearly all actives have a fitted effect of over 35% in size. Further: potency means the concentration at half of the fitted maximal effect. The settings on record: HUV-EC-C endothelial cell viability, qHTS; series mostly up to 92.2 µM. In short, it runs like this: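 qHTS cytotoxicity: HUV-EC-C, 1000 cells/well, 5 hr settle, compound 40 hr 37 °C, CellTiter-Glo, luminescence. AC50 via Hill equation.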
The nature of test [9]: Cell Viability - H-4-II-E (AID 543). Further: nearly all actives have a fitted effect of over 35% in size. Further: potency means the concentration at half of the fitted maximal effect. The settings on record: H-4-II-E rat hepatoma viability; series mostly up to 92.2 µM. In short, it runs like this: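 Luminescent ATP signal (CellTiter-Glo) served as the viability read-out, with cytotoxicity seen as a concentration-dependent ATP drop. Cells were treated for 40 hours in complete medium. AC50 values derive from Hill-equation modelling.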

Test [10] in a line: Cell Viability - SH-SY5Y (AID 544). Further: nearly all actives have a fitted effect of over 55% in size. Further: potency means the concentration at half of the fitted maximal effect. To be noted: SH-SY5Y neuroblastoma cell viability; series mostly up to 92.2 µM. In short, it runs like this: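 Luminescent ATP read-out (CellTiter-Glo) measures loss of viable SH-SY5Y neuroblastoma cells after 40 hr compound exposure at 37 °C. AC50 values derive from standard Hill modelling of qHTS concentration-response data.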
The nature of test [11]: Cell Viability - Renal Proximal Tubule (AID 545). Further: nearly all actives have a fitted effect of over 40% in size. Further: potency means the concentration at half of the fitted maximal effect.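 On activity change, negative = cytotoxicity: 0% = DMSO only and -100% = 100 µM tamoxifen.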 The settings on record: renal proximal tubule cells viability, primary cells of rat origin; series mostly up to 91.7 µM. In short, it runs like this:
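Rat renal proximal tubule primary cells, 1000/well, exposed to compounds for 40 hr at 37 °C in complete medium; cellular ATP read by CellTiter-Glo luminescence. AC50 from concentration-response fitted with standard Hill equation.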

The nature of test [12]: Cell Viability - Mesenchymal (AID 546).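 Further: cells exposed to compound for 40 hours before reading; 0% = DMSO only and -100% = 100 µM tamoxifen.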 To be noted: mesenchymal cells viability, qHTS; series mostly up to 91.7 µM. In short, it runs like this:
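Human kidney mesenchymal cells from normal renal glomeruli, 1000 cells/well, rested 5 hr at 37 °C, then treated 40 hr at 37 °C in complete medium. Cellular ATP read by CellTiter-Glo luminescence; AC50 from Hill-equation fits.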

Test [13] in a line: AP1 Signaling Pathway (AID 357; active means well fitted curve in either direction with a large enough effect, not every such curve was filed as active; further: on the % scale 0 is the no-effect control and ±100 the full control effect). The settings on record: ME-180 AP-1-bla reporter, EGF-induced, beta-lactamase ratio, 5 h. In short, it runs like this: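 A ratiometric CCF4 readout (405 nm excitation; 460 and 530 nm emission) quantified AP-1-driven beta-lactamase in ME-180 cells after 5 h with compound and EC50 EGF; AC50 values were derived for activators and inhibitors.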
Test [14] is described as follows: NFAT Signaling Pathway (AID 444; active means well fitted curve in either direction with a large enough effect, not every such curve was filed as active;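 further: carbachol stimulus at about its EC50 of 1 µM final; on the % scale 0 is the no-effect control and ±100 the full control effect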). To be noted: Jurkat NFAT-bla M1, carbachol, beta-lactamase ratio, 5 h. In short, it runs like this:
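Jurkat cells with NFAT-driven β-lactamase reporter and co-expressed M1 receptor, stimulated with carbachol (final 1 uM, ~EC50), compound titration, 5 h at 37 °C. CCF4 loaded 1 h at RT; 460/530 nm ratio gave %activity and AC50.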

Test [15] can be described thus: Stat Signaling Pathway (AID 446; active means well fitted curve in either direction with a large enough effect, not every such curve was filed as active;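 further: ME-180 cervical cancer cells given 40 pM IL-6 alongside compound; SIE-controlled beta-lactamase reporter measured as 460/530 nm FRET emission ratio; on the % scale 0 is the no-effect control and ±100 the full control effect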). The settings on record: ME-180 (cervical carcinoma) SIE beta-lactamase reporter, IL-6 stimulated, 5 h. In short, it runs like this:
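ME-180 SIE-bla cells; overnight plating; cpd + IL-6 40 pM, 5 h, 37 C; LiveBLAzer 2.5 h RT; 460/530 nm emission ratio. Normalized to 300 pM IL-6 and 125 nM JAK inhibitor controls.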

The target in test [16] is Glucocorticoid receptor (Homo sapiens) (UniProt P04150). As to the kind of experiment: GR-GFP Redistribution (AID 450;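 active means compounds whose dose series gives a full or clear partial fitted curve of increased nuclear translocation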; further: potency means the concentration at half of the fitted maximal effect). The settings on record: U2OS GR-GFP nuclear translocation, laser cytometry, 2 h.
Glucocorticoid receptor (Homo sapiens), sequence (P04150 whole entry, looked up, the tested form may be a part): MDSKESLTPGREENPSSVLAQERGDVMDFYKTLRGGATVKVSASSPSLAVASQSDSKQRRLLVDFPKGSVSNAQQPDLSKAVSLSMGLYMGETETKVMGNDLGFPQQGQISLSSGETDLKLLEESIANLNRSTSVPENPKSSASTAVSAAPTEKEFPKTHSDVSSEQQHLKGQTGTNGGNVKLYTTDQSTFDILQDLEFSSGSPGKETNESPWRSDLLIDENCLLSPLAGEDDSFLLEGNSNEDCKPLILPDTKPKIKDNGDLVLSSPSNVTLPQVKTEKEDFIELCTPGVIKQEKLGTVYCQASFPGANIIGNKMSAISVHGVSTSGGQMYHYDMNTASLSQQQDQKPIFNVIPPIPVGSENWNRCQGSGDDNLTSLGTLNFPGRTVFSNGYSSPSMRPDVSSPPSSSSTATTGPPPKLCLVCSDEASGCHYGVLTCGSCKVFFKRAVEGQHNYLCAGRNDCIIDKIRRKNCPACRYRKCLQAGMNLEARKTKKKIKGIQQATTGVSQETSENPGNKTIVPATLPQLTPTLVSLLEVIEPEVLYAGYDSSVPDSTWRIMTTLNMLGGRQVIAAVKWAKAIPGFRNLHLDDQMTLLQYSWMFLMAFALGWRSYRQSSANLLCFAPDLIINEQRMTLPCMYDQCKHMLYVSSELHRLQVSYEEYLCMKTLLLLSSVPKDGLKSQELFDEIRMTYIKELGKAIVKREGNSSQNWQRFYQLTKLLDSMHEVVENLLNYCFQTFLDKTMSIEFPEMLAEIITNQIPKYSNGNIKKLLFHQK
Test [17] deals with Mitogen-activated protein kinase 10 (Mus musculus) (UniProt Q61831). As to the kind of experiment: JNK3 AlphaScreen Assay (AID 530; active means well fitted curve in either direction with a large enough effect, not every such curve was filed as active;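 further: kinase came from lysate of stimulated human HepG2 cells; signal reports phosphorylation of biotinylated GST-cJun 1-79 at Ser73 with 10 µM ATP; on the % scale 0 is the no-effect control and ±100 the full control effect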). To be noted: JNK3 lysate, c-Jun phosphorylation; series mostly up to 57.1 µM. In short, it runs like this: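 Pre-activated (IL-1β/TNFα) JNK3 in HepG2 lysates phosphorylates biotin-GST-cJun(1-79), 10 uM ATP; anti-phospho-cJun(Ser73) AlphaScreen read at room temperature, pH 7.6 Tris buffer. Compounds pre-incubated 15 min as titrations.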
On the technique in general: Bead proximity is the source of the signal in Alpha formats.

In test [18] the target is Glucocorticoid receptor (Homo sapiens) (UniProt P04150). As to the kind of experiment: GR-EFC Redistribution (AID 451; calls by dose curve; further: potency means the concentration at half of the fitted maximal effect). The settings on record: CHO-K1 GR-EFC translocation, beta-gal luminescence, 2 h. In short, it runs like this: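 CHO-K1 cells expressing nuclear EA and GR-ED fragments of b-gal; compounds titrated up to 46 uM final, 2 h at 37 C. GR nuclear translocation read as complemented b-gal luminescence after 1 h RT detection.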

As to `[Cl][In]([Cl])[Cl]`, the Potency in test [1], in [2], in [3], in test [4], in test [5] and in [6] was > 92 µM in each case. Moreover, the Potency entry in [7], in test [8], in [9], in test [10] and in test [11] was “inactive” throughout. Besides, the call in [12] was inactive.

Take `OCC(O)CN1CCN(c2ccccc2)CC1` (configuration not stated): the activity change, negative = inhibition is -1.76% in [13] (at 17.2 µM (top of the series)) and 8.65% in test [14] (at 17.2 µM (top of the series)). In [15] (at 17.2 µM (top of the series)), the activity, negative = inhibition is 10.1%. Moreover, the Potency in test [16] was > 20.6 µM.

With `CC(=O)OCC(=O)[C@@]1(O)CC[C@H]2[C@@H]3CCC4=CC(=O)CC[C@]4(C)[C@H]3C(=O)C[C@@]21C`, the activity change, negative = inhibition in test [13] (at 17.2 µM (top of the series)) was 0.362%. Also, the activity, negative = inhibition in [15] (at 17.2 µM (top of the series)) was 11.3%.

Turning to `CC(COc1ccccc1)NC(C)C(O)c1ccc(O)cc1` (configuration not stated), in test [13] (at 17.2 µM (top of the series)), the activity change, negative = inhibition is 9.92%. Further, in test [15] (at 17.2 µM (top of the series)), the activity, negative = inhibition was 20.7%. The Potency in [16] is > 20.6 µM.

Regarding `O=C1c2c(O)cccc2Cc2cccc(O)c21`, the Potency in [1], in [2], in test [3], in test [4], in [5] and in test [6] was > 92 µM each time. In addition, the Potency entry in test [17], in test [8], in [9], in test [10] and in test [11] was “inactive” each time.

Take `CCCCOc1cc(C(=O)OCCN(CC)CC)ccc1N`: the activity change, negative = inhibition in test [13] (at 17.2 µM (top of the series)) was -0.742%. In test [15] (at 17.2 µM (top of the series)), the activity, negative = inhibition is -0.0669%. Besides, the Potency in test [16] and in test [18] was > 20.6 µM each time. The Potency entry in test [17] was “inactive”.

With `Cc1c(O)cccc1C(=O)N[C@@H](CSc1ccccc1)[C@H](O)CN1C[C@H]2CCCC[C@H]2C[C@H]1C(=O)NC(C)(C)C`, the Potency in [1] is 25.2 µM (active); in [2] it was 31.8 µM (active); in test [3], 24.4 µM (active); in [4], 24.6 µM (active); in test [5] it was 31.7 µM (active); in [6] it was 24.5 µM (active). Also, the Potency in test [8] is 31.6 µM (active); in test [9] it was 31.6 µM (active); in [10] it was 1.26 µM (active); in test [11] it was 31.6 µM (active). For the same compound, the Potency result in [17] was “inactive”.

For `NCCNCCNCCN`, the Potency in test [1], in test [2], in test [3], in test [4], in test [5] and in test [6] was > 92 µM throughout. Besides, the Potency result in [17], in test [7], in test [8], in test [9], in test [10] and in test [11] was “inactive” in each case. The outcome in test [12] was inactive.

Turning to `O=C(O)CN1C(=O)c2cccc3cccc(c23)C1=O`, the Potency result in [17] is “inactive”.

Consider `NC(=O)N/N=C/c1ccc([N+](=O)[O-])o1`, for which the Potency was > 92 µM in test [1], > 92 µM in test [5], > 92 µM in test [6] and 31.6 µM (active) in test [9]. Also, the Potency entry in test [17], in [8], in [10] and in [11] was “inactive” in each case. Besides, the activity change, negative = cytotoxicity in test [7] is -81.4% (active). For the same compound, in test [12], the compound was called inactive.

`CSc1ccc2c(c1)N(CCC1CCCCN1C)c1ccccc1S2` (configuration not stated): the activity change, negative = inhibition in test [14] (at 17.2 µM (top of the series)) is -83% (active).

For `C[C@H](N)[C@H](O)c1cccc(O)c1`, the activity change, negative = inhibition is 2.95% in test [13] (at 17.2 µM (top of the series)) and -4.86% in test [14] (at 17.2 µM (top of the series)). In addition, the activity, negative = inhibition in test [15] (at 17.2 µM (top of the series)) was 4.65%. In addition, the Potency in test [16] and in test [18] was > 20.6 µM each time. For the same compound, the Potency entry in test [17] was “inactive”.

For the compound `COc1ccccc1O`, the Potency in test [1], in test [2], in test [3], in test [4], in test [5] and in [6] was > 92 µM each time. The Potency result in test [17], in test [7], in test [8], in test [9], in test [10] and in test [11] was “inactive” each time. Besides, in [12], the call was inactive.

As for `CCCCCCCCCCCCCCCC(=O)NCCO`, the activity change, negative = inhibition in [13] (at 38 µM (top of the series)) was 11.1%; in test [14] (at 38 µM (top of the series)), 9.44%. The activity, negative = inhibition in test [15] (at 38 µM (top of the series)) is -2.15%. Further, the Potency result in test [17] was “inactive”.

For the compound `O=C1O[C@H]([C@@H](O)CO)C(O)=C1O`, the Potency in [1], in test [2], in [3], in [4], in [5] and in test [6] was > 92 µM in each case. Moreover, the Potency result in test [17], in test [7], in test [8], in test [9], in [10] and in test [11] was “inactive” in each case. Besides, the call in [12] was inactive.

For `CN(C)CCN(Cc1ccccc1)c1ccccn1`, in [16], the Potency is > 20.6 µM.

For the compound `CC[C@H]1CN2CCc3cc(OC)c(OC)cc3[C@@H]2C[C@@H]1C[C@H]1NCCc2cc(OC)c(OC)cc21`, the activity change, negative = inhibition was -119% (active) in [13] (at 17.2 µM (top of the series)) and -131% (active) in test [14] (at 17.2 µM (top of the series)). In addition, the activity, negative = inhibition in [15] (at 17.2 µM (top of the series)) was -96.7% (active). For the same compound, the Potency in [16] is > 20.6 µM.

As for `NCCNCCNCCNCCN`, the Potency in test [1], in [2], in test [3], in [4], in test [5] and in [6] was > 92 µM throughout. For the same compound, the Potency entry in [17], in [7], in test [8], in [9], in test [10] and in test [11] was “inactive” in each case. Further, in test [12], the call was inactive.
